This is an account of results in PubChem BioAssay (NCATS).

Molecules are shown by their SMILES. Inconclusive results are not listed. Where a call stands in place of a potency, no number is given. Active and inactive are the calls of the source. Calls come from the whole dose curve; as a rule, active = well fitted cell-killing curve with a large enough effect; inconclusive = small, poorly fitted or top-dose-only effect; inactive = flat fitted curve, though single readings scatter.
Potency is the fitted concentration of half-maximal effect.

This assay can be described thus: Cellular viability qHTS for adrenocortical cancer (ACC) cell line NCI-H295R (AID 1963990). Note: nearly all actives have a fitted effect of over 60% in size. The conditions noted are these: CellTiter-Glo ATP luminescence, 48 h; series mostly up to 46.1 µM. In short, it runs like this:
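Readout: CellTiter-Glo luminescence, 20 min RT. Exposure: 48 h, 37C/5% CO2. Cells: NCI-H295R, ITS-DMEM serum-free. Range: up to 46 uM. Analysis: 4PL fit, IC50 plus efficacy.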
(qHTS replaces the single test concentration by a dilution series.)
Turning to `CC(=O)[C@@]1(O)CC[C@H]2[C@@H]3C[C@H](C)C4=CC(=O)C=C[C@]4(C)[C@@]3(F)[C@@H](O)C[C@@]21C`, the Potency entry is “inactive”.

Consider `Cc1cc(C)c(S(=O)(=O)N(CCc2cccc(Br)c2)Cc2ccc(-c3cccc(S(C)(=O)=O)c3)cc2)c(C)c1`, for which the Potency result was “inactive”.

In the case of `COc1cccc2c1c(O)c(C(=O)N(C)c1ccc(C(F)(F)F)cc1)c(=O)n2C`, the Potency result was “inactive”.

For `O=C(O)C1=CO[C@@H](O[C@@H]2O[C@H](CO)[C@@H](O)[C@H](O)[C@H]2O)[C@@H]2C(CO)=CC[C@H]12`, the Potency entry was “inactive”.

Turning to `COc1ccc(C(=O)C2CCN(CC(=O)N(Cc3nc4c(c(=O)[nH]3)COCC4)CC3CC3)CC2)cc1`, the Potency entry is “inactive”.

For `O=C(O)CCn1c2c(c3ccccc31)C[C@H](NS(=O)(=O)c1ccc(F)cc1)CC2`, the Potency entry is “inactive”.

Turning to `COc1cc(NS(=O)(=O)c2ccc(N)cc2)nc(C)n1`, the Potency entry was “inactive”.

`CO[C@@]12[C@H](COC(N)=O)C3=C(C(=O)C(C)=C(N)C3=O)N1C[C@@H]1N[C@@H]12`: the Potency result was “inactive”.

With `C=C1CCC[C@]2(C)C=C3OC(=O)C(C)=C3C[C@@H]12`, the Potency result was “inactive”.

In the case of `CCO[C@@H]1OC(=O)C[C@@H]1NC(=O)[C@@H]1CCCN1C(=O)[C@@H](NC(=O)c1ccc(N)c(Cl)c1)C(C)(C)C`, the Potency entry was “inactive”.

For the molecule `Cc1ccc(/C=N/n2c(-c3ccccc3)csc2=S)cc1`, the Potency entry is “inactive”.

Turning to `COC(=O)CCCCC(CCSS/C(CCO)=C(\C)N(C=O)Cc1cnc(C)nc1N)SC(C)=O` (stereo unspecified), the Potency entry is “inactive”.

Turning to `O=C1CC(c2ccc(Cl)cc2)CC(=O)N1`, the Potency entry was “inactive”.

`CN1C(=O)[C@@H](NC(=O)c2n[nH]c(Cc3ccccc3)n2)COc2ccccc21`: the Potency result was “inactive”.

For the molecule `O=C(O)CCCC[C@@H]1SC[C@@H]2NC(=O)N[C@@H]21`, the Potency entry is “inactive”.

Regarding `C[C@@H]1[C@H](O)[C@@H](C)/C=C/C=C/C=C/C=C/C=C/C=C/C=C/[C@H](O[C@@H]2O[C@H](C)[C@@H](O)[C@H](N)[C@@H]2O)C[C@@H]2O[C@](O)(C[C@@H](O)C[C@@H](O)[C@H](O)CC[C@@H](O)C[C@@H](O)CC(=O)O[C@H]1C)C[C@H](O)[C@H]2C(=O)O`, the Potency result was “inactive”.

Consider `CC(C)N(CCC(=O)c1ccc2ccccc2c1)Cc1ccccc1`, for which the Potency was 14.1 µM (active).

As to `CCOC(=O)Oc1ccc(CCNC(=O)[C@H](CCSC)NC(C)=O)cc1OC(=O)OCC`, the Potency entry was “inactive”.

On to `C[N+](C)(C)CC[N+]1(C)Cc2c(Cl)c(Cl)c(Cl)c(Cl)c2C1`, for which the Potency entry was “inactive”.

In the case of `O=C(Nc1cc(Oc2cc(F)c(NC(=O)C3(C(=O)Nc4ccc(F)cc4)CC3)cc2F)ccn1)C1CC1`, the Potency result is “inactive”.

In the case of `COc1ccc(CCN(C)CCCN2CCc3cc(OC)c(OC)cc3CC2=O)cc1OC`, the Potency result is “inactive”.
